In PubChem BioAssay:
Results filed as inconclusive are left out. Active and inactive are the calls of the source.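 Rule for the calls, unless noted: active = normalized viability below 100% at a tested concentration; inactive = the rest.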

Tests used:
[1] = growth inhibition of DIPG glioma cells, dose response, cell-based, SU-DIPG-XIII, MIPE4.0, CellTiter-Glo, qHTS (AID 1347061; cut-off not given, nearly all actives have AC50 up to about 37 µM;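 note: cells exposed to compound for 48 hours before readout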); details: SU-DIPG-XIII viability, CellTiter-Glo ATP luminescence
[2] = growth inhibition of DIPG glioma cells, dose response, cell-based, JHH-DIPG-1, MIPE4.0, CellTiter-Glo, qHTS (AID 1347062; cut-off not given, nearly all actives have AC50 up to about 27 µM;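 for AC50: cells exposed to compound for two days before readout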); details: JHH-DIPG-1 viability, CellTiter-Glo ATP luminescence
[3] = growth inhibition of DIPG glioma cells, dose response, cell-based, SU-DIPG-IV, MIPE4.0, CellTiter-Glo, qHTS (AID 1347063; cut-off not given, nearly all actives have AC50 up to about 30 µM;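 note: compound exposure lasted 48 hours before the viability readout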); details: SU-DIPG-IV viability, CellTiter-Glo ATP luminescence
[4] = growth inhibition of DIPG glioma cells, dose response, cell-based, SU-DIPG-XIII, MIPE5.0, CellTiter-Glo, qHTS (AID 1347064; cut-off not given, nearly all actives have AC50 up to about 23 µM;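 for AC50: cells exposed to compound for 48 hours before the viability read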); details: SU-DIPG-XIII viability, CellTiter-Glo ATP luminescence
[5] = viability loss in pontine glioma line – cell-based, SU-DIPG-XXV, MIPE5.0, CellTiter-Glo, qHTS, dose response (AID 1347065; cut-off not given, nearly all actives have AC50 up to about 26 µM;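 note: cells exposed to compound for 48 hours before ATP readout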); details: CellTiter-Glo ATP luminescence
[6] = SU-DIPG-VI glioma cell viability, MIPE4.0 library, CellTiter-Glo luminescence, qHTS (AID 1347066; cut-off not given, nearly all actives have AC50 up to about 30 µM;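 note: cells exposed to compound for 48 hours before readout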); details: CellTiter-Glo ATP luminescence
[7] = JHH-DIPG-1 glioma cell viability, MIPE5.0 library, CellTiter-Glo luminescence, qHTS (AID 1347067; cut-off not given, nearly all actives have AC50 up to about 26 µM;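 note: cells exposed to compound for 48 hours before readout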); details: JHH-DIPG-1 glioma viability, CellTiter-Glo ATP luminescence
[8] = SU-DIPG-XXV glioma cell viability, MIPE5.0 library, qHTS (AID 1347068; cut-off not given, nearly all actives have IC50 up to about 30 µM;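 for IC50: cells exposed to compound for 48 hours before viability readout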)
[9] = sensitizers of A549 cells to miR-34 induction, primary screen, imaging, A549 dox-inducible miR-34, nuclei and caspase counts (AID 1347080;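 active = compounds whose cell count with miR-34 switched on is under 0.7 times the count with it off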); details: A549 miR-34 inducible, Hoechst nuclei count, 48 h
[10] = modifiers of HSF1 nuclear foci, imaging, Selleck Cancer Library (AID 1347162; in the data active = plate-normalised HSF1 focus index below about 0.46); details: human cells, at 10 µM; SSMD: measured here: HSF1 foci SSMD mean; cell count: measured here: cell number; plate-normalised HSF1 focus index: stronger effect = lower value
[11] = survival rescue of mitochondrial mutant cells in low glucose, primary screen, MELAS cybrids, Rieske KO mouse fibroblasts, CellTiter-Glo (AID 1508586;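 active = mean z-score across replicates of 1.96 or higher in either the MELAS or the Rieske mutant cell line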;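 note: z relative to plate mean and SD of compound and empty wells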)
[12] = ovarian cancer cell viability with rucaparib, profiling panel, oncology-focused library, rucaparib conditional (AID 1508598); details: patient-derived ovarian cancer cells, CellTiter-Glo viability, 144 h, stronger effect = lower value
[13] = kinase inhibitors against Plasmodium liver-stage infection, cell-based, known kinase inhibitor set, luminescence, hepatoma host viability (AID 624392; call rule not given here;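 note: infected cells incubated roughly two days before readout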); details: Plasmodium liver stage in hepatoma cells, luciferase luminescence, concentration not given here; liver cell % of control: measured here: host liver cell viability; parasite % of control: stronger effect = lower value
[14] = growth inhibition of DIPG glioma cells, dose response, cell-based, SU-DIPG-XVII, MIPE5.0, CellTiter-Glo, qHTS (AID 1347060; cut-off not given, nearly all actives have AC50 up to about 26 µM); details: SU-DIPG-XVII viability, CellTiter-Glo ATP luminescence
[15] = stronger effect = lower value, cell number ratio, induced over uninduced
[16] = measured here: relative caspase fold change +Dox/-Dox
[17] = measured here: total cells with miR-34 induction, stronger effect = lower value
[18] = measured here: total cells without miR-34 induction
[19] = MELAS cybrid survival, CellTiter-Glo 48 h, stronger effect = higher value
[20] = Rieske KO mouse fibroblast survival, CellTiter-Glo 72 h
[21] = at 0.000305 µM, OCI-C5x cells, with rucaparib 10 µM, 100% = cells with rucaparib alone
[22] = at 0.000305 µM, OCI-C5x cells, without rucaparib
[23] = at 0.000305 µM, OCI-P5x cells, with rucaparib 20 µM, 100% = cells with rucaparib alone
[24] = at 0.000305 µM, OCI-P5x cells, without rucaparib
[25] = at 0.00122 µM, OCI-C5x cells, with rucaparib 10 µM, 100% = cells with rucaparib alone
[26] = at 0.00122 µM, OCI-C5x cells, without rucaparib
[27] = at 0.00122 µM, OCI-P5x cells, with rucaparib 20 µM, 100% = cells with rucaparib alone
[28] = at 0.00122 µM, OCI-P5x cells, without rucaparib
[29] = at 0.00488 µM, OCI-C5x cells, with rucaparib 10 µM, 100% = cells with rucaparib alone
[30] = at 0.00488 µM, OCI-C5x cells, without rucaparib
[31] = at 0.00488 µM, OCI-P5x cells, with rucaparib 20 µM, 100% = cells with rucaparib alone
[32] = at 0.00488 µM, OCI-P5x cells, without rucaparib
[33] = at 0.0195 µM, OCI-C5x cells, with rucaparib 10 µM, 100% = cells with rucaparib alone
[34] = at 0.0195 µM, OCI-C5x cells, without rucaparib
[35] = at 0.0195 µM, OCI-P5x cells, with rucaparib 20 µM, 100% = cells with rucaparib alone
[36] = at 0.0195 µM, OCI-P5x cells, without rucaparib
[37] = at 0.0781 µM, OCI-C5x cells, with rucaparib 10 µM, 100% = cells with rucaparib alone
[38] = at 0.0781 µM, OCI-C5x cells, without rucaparib
[39] = at 0.0781 µM, OCI-P5x cells, with rucaparib 20 µM, 100% = cells with rucaparib alone
[40] = at 0.0781 µM, OCI-P5x cells, without rucaparib
[41] = at 0.313 µM, OCI-C5x cells, with rucaparib 10 µM, 100% = cells with rucaparib alone
[42] = at 0.313 µM, OCI-C5x cells, without rucaparib
[43] = at 0.313 µM, OCI-P5x cells, with rucaparib 20 µM, 100% = cells with rucaparib alone
[44] = at 0.313 µM, OCI-P5x cells, without rucaparib
[45] = at 1.25 µM, OCI-C5x cells, with rucaparib 10 µM, 100% = cells with rucaparib alone
[46] = at 1.25 µM, OCI-C5x cells, without rucaparib
[47] = at 1.25 µM, OCI-P5x cells, with rucaparib 20 µM, 100% = cells with rucaparib alone
[48] = at 1.25 µM, OCI-P5x cells, without rucaparib
[49] = at 5 µM, OCI-C5x cells, with rucaparib 10 µM, 100% = cells with rucaparib alone
[50] = at 5 µM, OCI-C5x cells, without rucaparib
[51] = at 5 µM, OCI-P5x cells, with rucaparib 20 µM, 100% = cells with rucaparib alone
[52] = at 5 µM, OCI-P5x cells, without rucaparib

CC(C)n1nc(-c2ccc3oc(N)nc3c2)c2c(N)ncnc21
6620: cell count [10]
2980: cell count [9, 17]
3400: cell count [9, 18]
0.57: SSMD [10]
inactive: fold change [9, 15] 0.877 | plate-normalised HSF1 focus index [10] 1.03 | viability [12, 21] 109% | viability [12, 22] 109% | viability [12, 25] 113% | viability [12, 26] 121% | viability [12, 29] 100% | viability [12, 30] 123%
active: AC50 [1] 9.35 µM | AC50 [2] 8.33 µM | AC50 [3] 3.72 µM | AC50 [4] 1.18 µM | AC50 [5] 0.0661 µM | AC50 [6] 18.7 µM | AC50 [7] 1.18 µM | IC50 [8] 4.17 µM | z-score [11, 19] 2.73 | viability [12, 23] 96.2% | viability [12, 24] 92.8% | viability [12, 27] 92.7% | viability [12, 28] 90.7% | viability [12, 31] 80.8% | viability [12, 32] 79.2% | viability [12, 33] 87.5% | viability [12, 34] 88.1% | viability [12, 35] 56.8% | viability [12, 36] 52.8% | viability [12, 37] 70.4% | viability [12, 38] 62.2% | viability [12, 39] 43.5% | viability [12, 40] 37.2% | viability [12, 41] 61.9% | viability [12, 42] 55.6% | viability [12, 43] 36.9% | viability [12, 44] 26.5% | viability [12, 45] 51.8% | viability [12, 46] 47.4% | viability [12, 47] 29% | viability [12, 48] 22.9% | viability [12, 49] 39% | viability [12, 50] 31.9% | viability [12, 51] 19.5% | viability [12, 52] 15.8%
-2.58: z-score [11, 20]
0.45: fold change [9, 16]

CO[C@H]1C(=O)[C@]2(C)[C@@H](OC)C[C@H]3OC[C@@]3(OC(C)=O)[C@H]2[C@H](OC(=O)c2ccccc2)[C@]2(O)C[C@H](OC(=O)[C@H](O)[C@@H](NC(=O)OC(C)(C)C)c3ccccc3)C(C)=C1C2(C)C
active: AC50 [5] 0.00186 µM
inactive: outcome [1] | outcome [2] | outcome [3] | outcome [4] | outcome [6] | outcome [7]

CNC(=O)c1ccc(-c2cnc3ncc(Cc4ccc5ncccc5c4)n3n2)cc1F
inactive: outcome [1] | outcome [2] | outcome [3] | outcome [4] | outcome [5] | outcome [6] | outcome [8]

CCNc1cc(NC2CCC(O)CC2)nc(Nc2ccc3c(ccn3Cc3ccccc3)c2)n1 (stereo not drawn)
inactive: parasite % of control [13] 33.8% | outcome [1]
active: AC50 [2] 26.4 µM | AC50 [3] 18.7 µM | AC50 [4] 23.5 µM | AC50 [5] 16.6 µM | AC50 [7] 23.5 µM
83.4%: liver cell % of control [13]

CCN(c1cc(-c2ccc(CN3CCOCC3)cc2)cc(C(=O)NCc2c(C)cc(C)[nH]c2=O)c1C)C1CCOCC1
7910: cell count [9, 17]
0.487: fold change [9, 16]
inactive: outcome [14] | outcome [8] | fold change [9, 15] 0.946 | z-score [11, 19] -0.348
8360: cell count [9, 18]
-0.95: z-score [11, 20]

O=C(O)c1ccc(-c2cc3cccnc3c(-c3ccc4nonc4c3)n2)cc1
inactive: outcome [1]
active: AC50 [2] 20.9 µM | AC50 [3] 26.4 µM

Cc1cc(Nc2nc(N[C@@H](C)c3ncc(F)cn3)ncc2Cl)n[nH]1
active: AC50 [1] 16.6 µM | AC50 [2] 9.35 µM | AC50 [3] 13.2 µM | AC50 [4] 1.48 µM | AC50 [5] 0.661 µM | AC50 [6] 9.35 µM | AC50 [7] 0.934 µM | IC50 [8] 1.48 µM | viability [12, 21] 99.3% | viability [12, 23] 91% | viability [12, 24] 91.4% | viability [12, 27] 92.4% | viability [12, 28] 97.8% | viability [12, 32] 99.3% | viability [12, 36] 99.8% | viability [12, 39] 96.5% | viability [12, 41] 97.7% | viability [12, 43] 85.8% | viability [12, 44] 99.9% | viability [12, 45] 78.7% | viability [12, 47] 80.1% | viability [12, 48] 86.6% | viability [12, 49] 46.6% | viability [12, 50] 55.9% | viability [12, 51] 30.7% | viability [12, 52] 24.9%
inactive: viability [12, 22] 105% | viability [12, 25] 112% | viability [12, 26] 112% | viability [12, 29] 106% | viability [12, 30] 115% | viability [12, 31] 102% | viability [12, 33] 112% | viability [12, 34] 102% | viability [12, 35] 101% | viability [12, 37] 102% | viability [12, 38] 104% | viability [12, 40] 101% | viability [12, 42] 102% | viability [12, 46] 101%

CCOc1cc2ncc(C#N)c(Nc3ccc(F)c(Cl)c3)c2cc1NC(=O)/C=C/CN(C)C
3.17: SSMD [10]
active: AC50 [2] 7.43 µM | AC50 [3] 0.833 µM | AC50 [4] 5.9 µM | AC50 [5] 0.934 µM | AC50 [7] 9.34 µM | viability [12, 35] 67.4% | viability [12, 36] 81.4% | viability [12, 37] 89.4% | viability [12, 41] 33.8% | viability [12, 42] 83.6% | viability [12, 43] 87.8% | viability [12, 45] 17.6% | viability [12, 46] 47.6% | viability [12, 47] 66.1% | viability [12, 48] 91.8% | viability [12, 49] 1.66% | viability [12, 50] 3.35% | viability [12, 51] 1.19% | viability [12, 52] 1.58%
inactive: outcome [1] | plate-normalised HSF1 focus index [10] 1.19 | viability [12, 21] 117% | viability [12, 22] 129% | viability [12, 23] 106% | viability [12, 24] 117% | viability [12, 25] 115% | viability [12, 26] 115% | viability [12, 27] 105% | viability [12, 28] 119% | viability [12, 29] 105% | viability [12, 30] 126% | viability [12, 31] 112% | viability [12, 32] 121% | viability [12, 33] 104% | viability [12, 34] 122% | viability [12, 38] 103% | viability [12, 39] 104% | viability [12, 40] 117% | viability [12, 44] 103%
7120: cell count [10]
